High-throughput results as filed in PubChem.
A selection: hits, their analogues and other compounds. The true share with any hit is near 3.4%.
hcDAF-12 act – activates DAF-12 receptor from parasite H. contortus | HEK293 hcDAF-12 lit1-tk-luc reporter, luminescence; 0% DMSO, 100% Δ7-dafachronic acid | AID 652067 | 370,000 tested, 1.4% active | activation, % at 6.8 µM;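 active = activation above the mean of all tested compounds plus 3 SD, cut at about 5.5% in these data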;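 note: 100% = response to 3 µM Δ7-dafachronic acid high control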
NF-kB neuron act – NF-kB expression increase, human neuronal cells; NF-kB reporter expression; hits give high values; fold change at 12.5 µM; 190,000 tested, 1.6% active; AID 1239; in the data active = fold change above about 3.3
APP 5'UTR act – APP 5'UTR luciferase reporter activation. SH-SY5Y APP 5'UTR luciferase reporter, luminescence; zero percent = DMSO vehicle wells. activation, % at 2 µM. 190,000 tested, 1% active;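 active = activation above a set limit, based on mean plus 3 SD of controls, cut at about 140% in these data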
ssDAF-12 act – activates DAF-12 receptor from parasite S. stercoralis; activation, % at 6.8 µM; HEK293 ssDAF-12/GRIP1 lit1-tk-luc reporter, luminescence; % of 3 µM dafachronic acid response; 370,000 tested, 1% active; AID 652126;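 active = activation above the mean over all tested compounds plus 3 SD, cut at about 0.9% in these data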;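 note: 0% = DMSO-only wells and 100% = 3 µM delta7-dafachronic acid wells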
hgDAF-12 ag – activates the H. glycines DAF-12 receptor ligand-binding domain. HEK293 GAL4-hgDAF12 UAS-luciferase reporter, agonist luminescence; normalized to butyrate control. activation, % at 6.8 µM. 370,000 tested, 1.8% active. AID 687014;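 active = activation above a cutoff set at the mean of all screened compounds plus 3 SD, cut at about 10% in these data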;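 note: 0% = DMSO wells and 100% = sodium butyrate wells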
* marks the source's active call; other numbers are inactive results.

CC(=O)c1cc(-c2cccc(C#N)c2)c(=O)n2c1CCC2 was read as hcDAF-12 act -0.8, ssDAF-12 act -1.0 and hgDAF-12 ag -0.9.
O=C(O)C1CC(c2ccccc2)=NO1 (stereo not drawn) was read as hcDAF-12 act -1.0, NF-kB neuron act 1.08, ssDAF-12 act -0.7 and hgDAF-12 ag 0.5.
Screening Cc1nc2c(OCc3ccc(Cl)cc3)cccn2c1N(C)C(=O)CCC1CCCC1 returned hcDAF-12 act -1.0, ssDAF-12 act -0.9 and hgDAF-12 ag 10.5*.
S=C(N/N=C/c1cccs1)NC1CC2CCC1C2 (stereo not drawn) was read as hcDAF-12 act -1.0, ssDAF-12 act -1.2 and hgDAF-12 ag 11.0*.
`Cc1cccc2c1cnn2C(=O)Nc1ccccc1Cl` gave hcDAF-12 act 5.8*, ssDAF-12 act -0.1 and hgDAF-12 ag 7.4.
CCOC(=O)Nc1sc2c(c1C#N)CCC(C)C2 (stereo not drawn) was read as NF-kB neuron act 3.93* and APP 5'UTR act 91.9.
Screening Cc1cc(C)c(NC(=O)c2ccc3nccnc3c2)c(C)c1 returned hcDAF-12 act -1.1, ssDAF-12 act -1.0 and hgDAF-12 ag -1.2.
FC(F)(F)c1cccc(Cn2ccc3ccc(-c4ccc5ccn(Cc6cccc(C(F)(F)F)c6)c5c4)cc32)c1 was read as hcDAF-12 act -1.8, ssDAF-12 act -0.9 and hgDAF-12 ag 3.4.
`Cc1occc1-c1nnc(SCC(=O)N2CCN(c3ncccn3)CC2)n1-c1ccccc1` gave hcDAF-12 act -1.6, ssDAF-12 act -1.3 and hgDAF-12 ag -1.9.
CN(C)c1ccc2c(c1)OC(N)=C(C#N)C2c1cccc(F)c1 (stereo not drawn) was read as NF-kB neuron act 4.95* and APP 5'UTR act -95.1.
COc1cc(/C=C2/CCc3ccccc3C2=O)cc(OC)c1OC was read as hcDAF-12 act -3.4, NF-kB neuron act 3.83*, APP 5'UTR act 26.6, ssDAF-12 act -2.4 and hgDAF-12 ag -1.5.
Screening CC(=O)c1ccccc1OCCOc1ncnc2sccc12 returned hcDAF-12 act 2.4, NF-kB neuron act 1.05, APP 5'UTR act 2.5, ssDAF-12 act -1.9 and hgDAF-12 ag 11.1*.
NC(=O)c1ccccc1NC(=O)/C=C/c1ccc(Cl)cc1 was read as hcDAF-12 act 2.2, NF-kB neuron act 3.02, APP 5'UTR act 159.7*, ssDAF-12 act -0.1 and hgDAF-12 ag 13.0*.
`Cc1nc(SCC(=O)c2ccc(F)cc2)c([N+](=O)[O-])[nH]1` gave hcDAF-12 act -0.5, NF-kB neuron act 1.27, APP 5'UTR act 12.3, ssDAF-12 act -1.1 and hgDAF-12 ag 0.2.
For Cc1sc(N=Nc2ccc(N(C)C)cc2)[n+]([O-])c1C the results were hcDAF-12 act 4.2, ssDAF-12 act 0.0 and hgDAF-12 ag 4.8.
`c1ccc(-c2cnc(-c3ccccn3)nn2)cc1` gave hcDAF-12 act 4.4, ssDAF-12 act 0.8 and hgDAF-12 ag 11.4*.
Screening COc1ccccc1/C=N\Nc1cn[nH]c(=O)c1Cl returned hcDAF-12 act -0.1, NF-kB neuron act 9.09*, APP 5'UTR act 10.8, ssDAF-12 act -0.4 and hgDAF-12 ag -1.1.
O=C(Nc1cccnc1Cl)c1ccc(Cl)cc1 was read as hcDAF-12 act 1.3, ssDAF-12 act -0.4 and hgDAF-12 ag 12.4*.
Screening CC(C)NC(=O)CCn1nnc(-c2cccs2)n1 returned hcDAF-12 act -3.6, ssDAF-12 act -1.2 and hgDAF-12 ag 0.0.
`Cc1ccc(-c2nc3c(Cl)cc(Cl)cc3c(=O)n2O)cc1` gave hcDAF-12 act 6.0*, ssDAF-12 act 0.3 and hgDAF-12 ag 0.3.
COc1ccccc1C1N=C(c2ccccc2C)NO1 (stereo not drawn) was read as hcDAF-12 act 2.3, ssDAF-12 act -0.2 and hgDAF-12 ag 10.5*.
For Cc1cccc2sc(N(CCCN(C)C)C(=O)c3ccc(Cl)s3)nc12 the results were hcDAF-12 act -0.6, NF-kB neuron act 0.9, APP 5'UTR act 12.8, ssDAF-12 act 0.9* and hgDAF-12 ag -0.7.
`Cc1ccc(CSc2nc3ncccc3[nH]2)cc1` gave hcDAF-12 act 3.2, NF-kB neuron act 3.17, APP 5'UTR act 134.8, ssDAF-12 act -0.6 and hgDAF-12 ag 12.9*.
For O=c1cc(Cl)[nH]c(=O)n1CCNc1ncc(C(F)(F)F)cc1Cl the results were hcDAF-12 act 4.8, NF-kB neuron act 2.03, APP 5'UTR act 21.2, ssDAF-12 act -0.8 and hgDAF-12 ag 11.1*.
For O=C(COc1ccccc1F)NNC(=O)c1cccc(-n2cccc2)c1 the results were hcDAF-12 act 6.3*, ssDAF-12 act -1.1 and hgDAF-12 ag 0.7.
`C=CCSc1nnc2c(n1)[nH]c1c(C)cccc12` gave hcDAF-12 act 0.8, NF-kB neuron act 2.39, APP 5'UTR act 119.3, ssDAF-12 act -1.2 and hgDAF-12 ag 4.5.
For S=C(Nc1cccnc1)N1CCc2ccccc21 the results were hcDAF-12 act 6.4*, ssDAF-12 act -0.3 and hgDAF-12 ag 1.6.
O=C(NCc1ccc(Cl)cc1)C1C2C=CC3(CN(Cc4ccccc4)C(=O)C13)O2 (stereo not drawn) was read as hcDAF-12 act -1.7, ssDAF-12 act -1.4 and hgDAF-12 ag 1.2.
CCC(CO)Nc1cccc2c1S(=O)(=O)N(Cc1cn(Cc3cccc(F)c3)nn1)Cc1ccccc1O2 (stereo not drawn) was read as hcDAF-12 act -0.8, ssDAF-12 act -0.2 and hgDAF-12 ag 0.8.
CC(C)OC(=O)c1cc2ccccc2[nH]1 was read as hcDAF-12 act -0.2, NF-kB neuron act 1.73, APP 5'UTR act 22.9, ssDAF-12 act -1.9 and hgDAF-12 ag 2.0.
For N#CC1=C(N)Oc2c(O)cc3ccccc3c2C1c1ccsc1 (stereo not drawn) the results were hcDAF-12 act -0.4, NF-kB neuron act 0.54, APP 5'UTR act -4.6, ssDAF-12 act 6.0* and hgDAF-12 ag 0.4.
For Cc1cnc(C(=O)Nc2ccc(N3CCCCC3)cc2)cn1 the results were hcDAF-12 act 2.8, NF-kB neuron act 2.82, APP 5'UTR act 141.6*, ssDAF-12 act -0.1 and hgDAF-12 ag 7.8.
Screening O=C(Nc1nc2ccccc2[nH]1)C12CC3CC(CC(C3)C1)C2 returned hcDAF-12 act 5.8*, NF-kB neuron act 3.15, APP 5'UTR act 78.6, ssDAF-12 act 0.3 and hgDAF-12 ag 8.7.
For O=C1CC(SC2=NCCS2)C(=O)N1c1ccc(Cl)cc1 (stereo not drawn) the results were hcDAF-12 act 0.1, NF-kB neuron act 0.94, APP 5'UTR act -15.8, ssDAF-12 act 1.4* and hgDAF-12 ag -3.3.
Screening COc1ccc(CN2C(=O)COc3ccccc3C2c2nnnn2C2CCCCC2)cc1 (stereo not drawn) returned hcDAF-12 act -0.5, ssDAF-12 act -1.0 and hgDAF-12 ag -0.5.
Screening COc1ccc(CCn2c(-c3ccccc3)nc3c(c(=O)c4ccccc4n3C)c2=O)cc1 returned hcDAF-12 act 5.8*, NF-kB neuron act 1.28, APP 5'UTR act -1.4, ssDAF-12 act -0.7 and hgDAF-12 ag -1.9.
`Cc1nc2ccccn2c1C(=O)/C=C/c1ccc(F)cc1` gave hcDAF-12 act 0.3, NF-kB neuron act 3.44*, APP 5'UTR act 16.6, ssDAF-12 act -0.8 and hgDAF-12 ag 2.8.
